{"source": "PubChem BioAssay (NCATS)", "key": {"[1]": {"target": "Tyrosine-protein kinase Yes (Homo sapiens) (UniProt P07947)", "sequence (P07947 whole entry, looked up)": "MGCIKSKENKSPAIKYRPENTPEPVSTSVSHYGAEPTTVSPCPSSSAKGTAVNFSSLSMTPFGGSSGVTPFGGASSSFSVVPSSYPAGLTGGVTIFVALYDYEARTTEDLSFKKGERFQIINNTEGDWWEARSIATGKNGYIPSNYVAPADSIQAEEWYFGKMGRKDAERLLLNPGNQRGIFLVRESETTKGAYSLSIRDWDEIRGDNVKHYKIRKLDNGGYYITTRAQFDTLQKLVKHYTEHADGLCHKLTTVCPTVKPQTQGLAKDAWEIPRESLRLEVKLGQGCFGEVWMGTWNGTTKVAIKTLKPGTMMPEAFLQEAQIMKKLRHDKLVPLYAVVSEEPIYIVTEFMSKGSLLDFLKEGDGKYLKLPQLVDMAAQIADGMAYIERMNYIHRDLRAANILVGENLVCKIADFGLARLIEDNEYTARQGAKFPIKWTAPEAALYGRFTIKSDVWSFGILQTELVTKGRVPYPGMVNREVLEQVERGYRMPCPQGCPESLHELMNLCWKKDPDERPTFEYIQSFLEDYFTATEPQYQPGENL", "experiment": "qHTS for small molecule inhibitors of Yes1 kinase: Primary Screen (AID 686947); also: nearly all actives have a fitted effect of over 60% in size; also: potency is read from the fitted curve at half-maximal effect", "settings": "Yes1 kinase biochemical qHTS inhibition; series mostly up to 76.9 µM", "how_it_was_run": "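Yes1 (4 nM) preincubated 20 min with compound, then 60 min room-temperature reaction with 0.1 mM ATP and 0.3 mg/mL poly(E4Y) in pH 7.5 Tris, 10 mM MgCl2. ADP measured by ADP-Glo luminescence, normalised to enzyme/no-enzyme controls.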"}, "[2]": {"experiment": "qHTS for small molecule inhibitors of Yes1 kinase: Counter Assay (AID 686950);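 also: no kinase present so only ADP-Glo detection of a fixed ADP amount is tested; luminescence from ADP-Glo reporting ADP in a fixed ATP and ADP mixture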", "settings": "series mostly up to 76.9 µM", "how_it_was_run": "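Luminescence read-out from ADP-Glo quantifies a fixed ADP amount (0.02 mM ADP with 0.08 mM ATP) after 60 min at room temperature; signal is normalized between DMSO wells with ATP/ADP and with 0.1 mM ATP alone.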"}, "[3]": {"target": "DNA polymerase iota (Homo sapiens) (UniProt Q9UNA4)", "sequence (Q9UNA4 whole entry, looked up)": "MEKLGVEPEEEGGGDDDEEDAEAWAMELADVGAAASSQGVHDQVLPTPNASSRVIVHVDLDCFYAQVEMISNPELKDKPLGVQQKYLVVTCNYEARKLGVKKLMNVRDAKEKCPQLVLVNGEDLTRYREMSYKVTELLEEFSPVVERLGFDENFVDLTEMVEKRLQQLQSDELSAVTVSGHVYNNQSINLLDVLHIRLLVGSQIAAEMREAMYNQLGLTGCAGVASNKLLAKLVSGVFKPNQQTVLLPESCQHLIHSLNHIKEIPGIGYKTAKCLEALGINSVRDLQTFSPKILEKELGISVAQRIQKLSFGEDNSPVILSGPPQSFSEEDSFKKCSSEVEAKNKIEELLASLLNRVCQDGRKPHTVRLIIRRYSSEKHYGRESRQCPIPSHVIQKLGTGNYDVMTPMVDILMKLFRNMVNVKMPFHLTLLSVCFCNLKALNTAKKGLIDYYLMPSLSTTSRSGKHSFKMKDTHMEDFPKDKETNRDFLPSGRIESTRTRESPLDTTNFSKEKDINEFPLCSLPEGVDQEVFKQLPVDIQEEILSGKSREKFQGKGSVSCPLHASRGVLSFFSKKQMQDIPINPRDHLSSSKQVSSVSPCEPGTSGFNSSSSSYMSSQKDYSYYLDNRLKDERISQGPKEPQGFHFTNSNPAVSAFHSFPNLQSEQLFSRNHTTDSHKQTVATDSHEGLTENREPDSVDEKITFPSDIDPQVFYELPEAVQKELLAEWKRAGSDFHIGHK", "experiment": "qHTS for Inhibitors of Polymerase Iota: Confirmatory Assay for Cherry-picked Compounds (AID 720496); also: potency is read from the fitted curve at half-maximal effect", "settings": "Pol iota primer extension, TAMRA/BHQ fluorescence", "how_it_was_run": "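Step 1: 10 nM Pol iota with compound, 15 min, room temperature. Step 2: 50 nM final quenched DNA substrate added. Step 3: fluorescence (ex 525, em 598 nm) read at 0 and after 10 min.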"}, "[4]": {"target": "Bifunctional 3'-5' exonuclease/ATP-dependent helicase WRN (Homo sapiens) (UniProt Q14191)", "sequence (Q14191 whole entry, looked up)": "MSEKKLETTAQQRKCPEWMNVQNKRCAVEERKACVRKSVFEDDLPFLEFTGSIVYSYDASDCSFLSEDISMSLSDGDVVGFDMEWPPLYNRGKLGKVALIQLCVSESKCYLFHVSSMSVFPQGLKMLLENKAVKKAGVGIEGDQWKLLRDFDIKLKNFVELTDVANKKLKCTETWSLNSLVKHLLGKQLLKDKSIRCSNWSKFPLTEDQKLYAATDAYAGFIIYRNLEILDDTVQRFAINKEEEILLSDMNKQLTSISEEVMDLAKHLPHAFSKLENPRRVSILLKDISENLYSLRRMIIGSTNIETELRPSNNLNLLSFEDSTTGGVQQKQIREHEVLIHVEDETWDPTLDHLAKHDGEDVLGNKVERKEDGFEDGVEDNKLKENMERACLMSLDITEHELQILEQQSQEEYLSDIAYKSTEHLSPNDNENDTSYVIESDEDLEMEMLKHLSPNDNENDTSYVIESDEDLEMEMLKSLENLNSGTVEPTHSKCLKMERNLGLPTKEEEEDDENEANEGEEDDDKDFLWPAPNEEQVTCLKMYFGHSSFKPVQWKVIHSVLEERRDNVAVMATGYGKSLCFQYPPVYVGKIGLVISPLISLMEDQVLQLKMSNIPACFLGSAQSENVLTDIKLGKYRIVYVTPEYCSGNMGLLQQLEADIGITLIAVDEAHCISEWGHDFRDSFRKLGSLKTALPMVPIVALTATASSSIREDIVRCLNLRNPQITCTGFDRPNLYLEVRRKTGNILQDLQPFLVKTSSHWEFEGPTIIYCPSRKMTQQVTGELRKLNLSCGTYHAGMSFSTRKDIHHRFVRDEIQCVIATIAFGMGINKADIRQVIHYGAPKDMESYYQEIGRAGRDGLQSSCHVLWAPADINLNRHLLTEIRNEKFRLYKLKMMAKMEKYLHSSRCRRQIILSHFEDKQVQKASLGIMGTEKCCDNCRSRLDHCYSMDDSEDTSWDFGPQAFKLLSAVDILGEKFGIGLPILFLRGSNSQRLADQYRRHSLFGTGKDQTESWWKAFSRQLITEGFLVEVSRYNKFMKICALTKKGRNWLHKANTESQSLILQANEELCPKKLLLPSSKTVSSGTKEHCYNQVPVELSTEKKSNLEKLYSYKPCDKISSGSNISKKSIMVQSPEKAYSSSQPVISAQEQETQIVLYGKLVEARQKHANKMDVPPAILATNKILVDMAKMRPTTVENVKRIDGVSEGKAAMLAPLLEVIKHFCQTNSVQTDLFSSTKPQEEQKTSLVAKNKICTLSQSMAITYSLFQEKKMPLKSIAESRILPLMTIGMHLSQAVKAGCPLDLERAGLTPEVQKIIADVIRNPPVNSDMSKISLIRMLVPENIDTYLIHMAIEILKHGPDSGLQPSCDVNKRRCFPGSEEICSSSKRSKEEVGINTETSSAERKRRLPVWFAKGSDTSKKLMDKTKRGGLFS", "experiment": "qHTS for Inhibitors of WRN Helicase: Confirmatory Assay for Cherry-picked Compounds. (AID 720497); also: potency is read from the fitted curve at half-maximal effect; nearly all actives have a fitted effect of over 65% in size", "settings": "WRN helicase DNA unwinding, fluorescence kinetic; series mostly up to 57.1 µM", "how_it_was_run": "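WRN at 20 nM final was preincubated with compound for 15 min at room temperature; the reaction was started with 100 nM forked duplex oligonucleotide and 2 mM ATP (final). Red fluorescence (ex 525/em 598 nm) was read kinetically, with inhibition normalized to enzyme-only and buffer-only wells.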"}, "[5]": {"experiment": "qHTS for Inhibitors of WRN Helicase: Thiazole Orange DNA Binding Counterscreen (AID 720499);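 also: drop in dye fluorescence marks compound binding to DNA; nearly all actives have a fitted effect of over 60% in size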", "settings": "thiazole orange DNA binding displacement, fluorescence; series mostly up to 57.1 µM", "how_it_was_run": "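Compounds were pin-transferred into 50 nM unlabeled DNA premixed with 100 nM thiazole orange. After 15 min at room temperature, fluorescence (ex 480 nm, em 530 nm) was read; loss of signal flags dye displacement from nonspecific DNA binders.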"}, "[6]": {"target": "DNA polymerase eta (Homo sapiens) (UniProt Q9Y253)", "sequence (Q9Y253 whole entry, looked up)": "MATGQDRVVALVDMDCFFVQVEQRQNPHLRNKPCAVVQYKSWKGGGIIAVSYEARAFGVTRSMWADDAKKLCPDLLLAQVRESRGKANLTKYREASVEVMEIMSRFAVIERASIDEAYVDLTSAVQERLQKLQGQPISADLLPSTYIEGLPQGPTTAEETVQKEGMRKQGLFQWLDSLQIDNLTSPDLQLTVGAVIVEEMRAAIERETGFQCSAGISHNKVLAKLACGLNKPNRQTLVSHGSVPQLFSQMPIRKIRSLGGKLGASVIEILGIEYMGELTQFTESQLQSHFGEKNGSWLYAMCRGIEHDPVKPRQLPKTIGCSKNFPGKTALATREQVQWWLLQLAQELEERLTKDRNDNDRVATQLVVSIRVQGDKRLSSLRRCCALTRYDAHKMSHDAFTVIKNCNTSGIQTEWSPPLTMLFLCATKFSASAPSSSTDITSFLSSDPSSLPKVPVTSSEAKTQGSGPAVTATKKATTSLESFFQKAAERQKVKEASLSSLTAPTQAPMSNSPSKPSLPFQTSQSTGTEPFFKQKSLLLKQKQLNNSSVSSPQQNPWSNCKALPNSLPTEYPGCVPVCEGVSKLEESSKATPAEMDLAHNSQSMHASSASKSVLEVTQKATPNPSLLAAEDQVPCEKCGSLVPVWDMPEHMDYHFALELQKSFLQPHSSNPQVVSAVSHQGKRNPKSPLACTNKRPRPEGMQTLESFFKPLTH", "experiment": "qHTS for Inhibitors of Polymerase Eta: Confirmatory Assay for Cherry-picked Compounds (AID 720502); also: potency is read from the fitted curve at half-maximal effect", "settings": "Pol eta primer extension, TAMRA/BHQ fluorescence, 10 min", "how_it_was_run": "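Strand-displacement fluorescence (525 nm excitation, 598 nm emission) was read kinetically at 0 and 10 min after adding 50 nM final TAMRA-reporter/BHQ-2-template substrate. Beforehand, 10 nM Pol eta had been exposed to compound for 15 min at room temperature.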"}, "[7]": {"target": "Flap endonuclease 1 (Homo sapiens) (UniProt P39748)", "sequence (P39748 whole entry, looked up)": "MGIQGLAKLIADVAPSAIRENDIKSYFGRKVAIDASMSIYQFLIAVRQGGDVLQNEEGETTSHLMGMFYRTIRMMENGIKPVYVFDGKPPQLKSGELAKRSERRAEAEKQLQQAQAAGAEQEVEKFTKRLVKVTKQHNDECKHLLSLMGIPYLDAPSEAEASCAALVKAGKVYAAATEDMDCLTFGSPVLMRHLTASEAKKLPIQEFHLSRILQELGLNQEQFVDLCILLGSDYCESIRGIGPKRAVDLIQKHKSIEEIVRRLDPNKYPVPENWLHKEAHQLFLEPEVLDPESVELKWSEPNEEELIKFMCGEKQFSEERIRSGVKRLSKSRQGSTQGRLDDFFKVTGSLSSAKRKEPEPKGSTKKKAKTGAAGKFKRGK", "experiment": "qHTS Assay for the Inhibitors of FEN1: Confirmatory Assay for Cherry-picked Compounds (AID 720498); also: potency is read from the fitted curve at half-maximal effect; nearly all actives have a fitted effect of over 60% in size", "settings": "FEN1 flap cleavage, TAMRA/BHQ2 fluorogenic DNA substrate", "how_it_was_run": "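FEN1 at 10 nM was preincubated with compound for 15 min at room temperature, then 50 nM (final) double-flap DNA substrate was added. TAMRA fluorescence released from the BHQ-2-quenched flap was read at 0 and 15 min (ex 525/em 598 nm).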"}}, "note": "Records with an inconclusive call do not appear. Some of the results follow. A call without a number means that no potency is given here. Activity calls are given as the source filed them. Calls follow the shape of the dose curve; as a rule, active = well fitted curve in the direction sought with a large enough effect; inconclusive = small, poorly fitted or top-dose-only effect, or another doubt; inactive = no such curve, though single readings can be large; an effect the other way counts as inactive or inconclusive.", "data": [{"smiles": "CC(=O)Nc1cccc(C#Cc2cncnc2Nc2ccc(OCc3cccc(F)c3)c(Cl)c2)n1", "values": [{"measurement": "Potency", "setting": "[1]", "result": "inactive"}, {"measurement": "outcome", "setting": "[2]", "result": "inactive"}]}, {"smiles": "COc1cccc(-n2cnc3c(NN=Cc4ccncc4)ncnc32)c1", "values": [{"measurement": "Potency", "setting": "[1]", "result": "0.582 µM (active)"}, {"measurement": "outcome", "setting": "[2]", "result": "inactive"}]}, {"smiles": "CCS(=O)(=O)c1ccc(OC)c(Nc2nccc(N(C)c3ccc4c(C)[nH]nc4c3)n2)c1", "values": [{"measurement": "Potency", "setting": "[1]", "result": "0.0519 µM (active)"}, {"measurement": "outcome", "setting": "[2]", "result": "inactive"}]}, {"smiles": "Cc1cc(O)cc(C)c1C=Cc1cncc(C(=O)OC(C)(C)C)c1", "values": [{"measurement": "Potency", "setting": "[1]", "result": "0.733 µM (active)"}, {"measurement": "outcome", "setting": "[2]", "result": "inactive"}]}, {"smiles": "Fc1ccc(-c2nn3ncccc3c2-c2ccnc(Nc3ccc4c(c3)OCCO4)n2)cc1", "values": [{"measurement": "Potency", "setting": "[1]", "result": "0.0654 µM (active)"}, {"measurement": "outcome", "setting": "[2]", "result": "inactive"}]}, {"smiles": "Cc1c(CC(=O)N2CCN(C(=O)C3COc4ccccc4O3)CC2)c(=O)oc2c(O)c(O)ccc12", "note": "(stereo not drawn)", "values": [{"measurement": "Potency", "setting": "[3]", "result": "15 µM (active)"}, {"measurement": "Potency", "setting": "[4]", "result": "2.41 µM (active)"}, {"measurement": "Potency", "setting": "[5]", "result": "inactive"}, {"measurement": "Potency", "setting": "[6]", "result": "7.57 µM (active)"}]}, {"smiles": "CCOc1cccc2c1N[C@@H](c1ccc(C(=O)O)cc1)[C@H]1CC=C[C@@H]21", "values": [{"measurement": "Potency", "setting": "[3]", "result": "33.6 µM (active)"}, {"measurement": "Potency", "setting": "[7]", "result": "47.8 µM (active)"}, {"measurement": "Potency", "setting": "[6]", "result": "7.57 µM (active)"}]}, {"smiles": "Fc1ccc(Oc2nccc(-c3c(-c4ccc(F)cc4)ncn3C3CCNCC3)n2)cc1", "values": [{"measurement": "outcome", "setting": "[2]", "result": "inactive"}]}, {"smiles": "Nc1nccc(-c2c(-c3ccc(F)cc3)nn3cc(C(F)(F)F)ccc23)n1", "values": [{"measurement": "outcome", "setting": "[2]", "result": "inactive"}]}, {"smiles": "Fc1ccc(-c2ncn(C3CCNCC3)c2-c2ccnc(Oc3cccc(F)c3)n2)cc1", "values": [{"measurement": "outcome", "setting": "[2]", "result": "inactive"}]}, {"smiles": "COC(=O)c1sc(-n2cnc3cc(OC)c(OC)cc32)cc1OCc1ccccc1C(F)(F)F", "values": [{"measurement": "outcome", "setting": "[2]", "result": "inactive"}]}, {"smiles": "CC(=Nc1ccc(S(N)(=O)=O)cc1)c1c(O)[nH]c2ccccc12", "values": [{"measurement": "outcome", "setting": "[2]", "result": "inactive"}]}, {"smiles": "NS(=O)(=O)c1ccc(N=Nc2c(=O)[nH]c3ccc4[nH]cccc4c23)cc1", "values": [{"measurement": "outcome", "setting": "[2]", "result": "inactive"}]}, {"smiles": "COc1cc2ncnc(Nc3ccc4c(cnn4Cc4ccccc4)c3)c2cc1OC", "values": [{"measurement": "outcome", "setting": "[2]", "result": "inactive"}]}, {"smiles": "CNC(=O)c1cncc(C=Cc2c(Cl)cccc2Cl)c1", "values": [{"measurement": "outcome", "setting": "[2]", "result": "inactive"}]}, {"smiles": "Cc1nnc(-c2ccc(C)c(-c3ccc(C(=O)Nc4cccc(C#N)c4)cc3)c2)o1", "values": [{"measurement": "outcome", "setting": "[2]", "result": "inactive"}]}, {"smiles": "O=C(c1cc2c(s1)CCC2)N1CCN(c2ccccc2)CC1", "values": [{"measurement": "Potency", "setting": "[3]", "result": "37.7 µM (active)"}]}, {"smiles": "CCS(=O)(=O)c1ccc(OC)c(Nc2ncc(-c3ccccc3Cl)o2)c1", "values": [{"measurement": "outcome", "setting": "[2]", "result": "inactive"}]}, {"smiles": "Cc1cccc2c(N=Nc3ccc(S(N)(=O)=O)cc3)c(O)[nH]c12", "values": [{"measurement": "outcome", "setting": "[2]", "result": "inactive"}]}, {"smiles": "COc1cc2ncn(-c3cc(OCc4ccccc4Cl)c(C(N)=O)s3)c2cc1OC", "values": [{"measurement": "outcome", "setting": "[2]", "result": "inactive"}]}, {"smiles": "Fc1ccc(-c2ncn(C3CCNCC3)c2-c2ccnc(Oc3ccc(Cl)cc3)n2)cc1", "values": [{"measurement": "outcome", "setting": "[2]", "result": "inactive"}]}, {"smiles": "CCS(=O)(=O)c1ccc(OC)c(Nc2ncc(-c3cccc(F)c3)o2)c1", "values": [{"measurement": "outcome", "setting": "[2]", "result": "inactive"}]}, {"smiles": "CC(/C=N/NC(=O)c1cc(-c2ccc3ccccc3c2)n[nH]1)=C\\c1ccco1", "values": [{"measurement": "Potency", "setting": "[3]", "result": "75.2 µM (active)"}]}, {"smiles": "O=C(CSc1nc2ccccc2c(=O)[nH]1)Nc1nc(-c2ccc(Br)cc2)cs1", "values": [{"measurement": "Potency", "setting": "[3]", "result": "21.2 µM (active)"}, {"measurement": "Potency", "setting": "[7]", "result": "60.1 µM (active)"}, {"measurement": "Potency", "setting": "[6]", "result": "75.7 µM (active)"}]}, {"smiles": "c1cnn2ncc(-c3ccnc(NCCCN4CCOCC4)n3)c2c1", "values": [{"measurement": "outcome", "setting": "[2]", "result": "inactive"}]}, {"smiles": "CCOC(=O)C1=C(c2ccc(OC)cc2)C(=O)c2ccccc2C1=O", "values": [{"measurement": "Potency", "setting": "[3]", "result": "75.2 µM (active)"}]}, {"smiles": "Fc1ccc(-c2ncn(C3CCNCC3)c2-c2ccnc(Oc3cccc(C(F)(F)F)c3)n2)cc1", "values": [{"measurement": "outcome", "setting": "[2]", "result": "inactive"}]}, {"smiles": "Fc1cccc(COc2ccc(Nc3ncnc4sc(-c5cccs5)cc34)cc2Cl)c1", "values": [{"measurement": "outcome", "setting": "[2]", "result": "inactive"}]}, {"smiles": "CN(C)CCNC(=O)c1ccc(Cl)c2cc3ccccc3nc12", "values": [{"measurement": "Potency", "setting": "[3]", "result": "67 µM (active)"}, {"measurement": "Potency", "setting": "[7]", "result": "13.5 µM (active)"}]}, {"smiles": "CCc1ccc2nc3sc(C(=O)Nc4nnc(CC)s4)c(N)c3cc2c1", "values": [{"measurement": "Potency", "setting": "[3]", "result": "47.4 µM (active)"}, {"measurement": "Potency", "setting": "[4]", "result": "13.6 µM (active)"}, {"measurement": "Potency", "setting": "[7]", "result": "60.1 µM (active)"}, {"measurement": "Potency", "setting": "[5]", "result": "inactive"}, {"measurement": "Potency", "setting": "[6]", "result": "60.1 µM (active)"}]}, {"smiles": "Nc1nc(-c2ccccn2)c(-c2ccc3ncccc3n2)s1", "values": [{"measurement": "outcome", "setting": "[2]", "result": "inactive"}]}, {"smiles": "NC(=O)c1sc(-n2cnc3cc(C(F)(F)F)ccc32)cc1OCc1ccccc1Br", "values": [{"measurement": "outcome", "setting": "[2]", "result": "inactive"}]}, {"smiles": "O=C(OC1CNC(C#Cc2cc3ncnc(Nc4ccc5c(cnn5Cc5ccccc5)c4)c3s2)C1)N1CCOCC1", "note": "(stereo not drawn)", "values": [{"measurement": "outcome", "setting": "[2]", "result": "inactive"}]}, {"smiles": "CCCN1CCC(Oc2cc(Nc3nc(Nc4cccc(F)c4C(N)=O)c4cc[nH]c4n3)c(OC)cc2Cl)CC1", "values": [{"measurement": "outcome", "setting": "[2]", "result": "inactive"}]}, {"smiles": "CCN(c1ccc(Cl)cc1)S(=O)(=O)c1nnc(NC(=O)c2ccco2)s1", "values": [{"measurement": "Potency", "setting": "[3]", "result": "75.2 µM (active)"}]}, {"smiles": "O=S1CCN(Cc2ccc(-c3ccc4ncnc(Nc5ccc(OCc6cccc(F)c6)c(Cl)c5)c4c3)o2)CC1", "values": [{"measurement": "outcome", "setting": "[2]", "result": "inactive"}]}, {"smiles": "CCCN1CCCC(c2ccc(Nc3nc(Nc4cc(F)ccc4C(N)=O)c4cc[nH]c4n3)c(OC)c2)C1", "note": "(stereo not drawn)", "values": [{"measurement": "outcome", "setting": "[2]", "result": "inactive"}]}, {"smiles": "COc1ccc(Cl)cc1NC(=O)CCS(=O)(=O)c1ccc(Br)cc1", "values": [{"measurement": "Potency", "setting": "[3]", "result": "18.9 µM (active)"}, {"measurement": "Potency", "setting": "[4]", "result": "21.5 µM (active)"}, {"measurement": "Potency", "setting": "[5]", "result": "inactive"}, {"measurement": "Potency", "setting": "[6]", "result": "16.9 µM (active)"}]}]}
